Assay outcomes as filed in PubChem BioAssay.
Only some compounds are listed: those with a hit (about 2.6% of all), similar ones and a draw of the others.
Gli-Sufu block – antagonists of Gli-Sufu signaling | Sufu-KO-LIGHT fibroblasts, Gli luciferase reporter luminescence | inhibition, % at 5 µM | 340,000 tested, 0.74% active;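 active means inhibition above about 55%, limit read from the data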
TAG inh – reduces triacylglycerol accumulation in H9c2 cells; inhibition, % at 12.5 µM; Nile Red lipid (TAG) fluorescence; cells loaded with 200 µM oleic acid; 230,000 tested, 0.66% active; AID 651582;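 active means pattern-corrected inhibition of lipid staining of at least 50% with the nuclear-stain viability signal not falling by more than 50%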
Jurkat NFkB inh – lowers PMA/ionomycin-induced NF-kB signal in Jurkat cells. 330,000 tested, 0.53% active. inhibition, % at 4 µM. PMA/ionomycin-induced NF-kB luciferase reporter, luminescence; in the data active means inhibition above about 50%
Cardio protect – protects H9c2 cardiomyocytes from peroxide injury. protection from H2O2 cell death, % at 20 µM. 360,000 tested, 0.63% active. H2O2 injury protection, ATPLite, 2 h;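 active means compounds giving at least 50% protection of heart cells from peroxide-induced death in the single-dose screen, raw or plate-pattern-corrected value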
697 NFkB inh – inhibitors of the PMA/ionomycin-induced NF-kB reporter in 697 B cells. 330,000 tested, 0.33% active. AID 435022. 697 B-cell NF-kB luciferase reporter, 16 h. inhibition, % at 4 µM; in the data active means inhibition above about 35%
COUP-TFII inh – NR2F2 (human) inhibition, primary screen; inhibition, % at 8.6 µM; 370,000 tested, 0.7% active; P24468; HEK293T NGFI-A luciferase reporter, luminescence;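 active means inhibition above a per-plate cutoff, mean inhibition of test wells between control levels plus 3 SD, cut at about 38% in these data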;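 further: cells cotransfected with COUP-TFII expression vector driving the NGFI-A reporter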
Target sequence (P24468 whole entry, looked up): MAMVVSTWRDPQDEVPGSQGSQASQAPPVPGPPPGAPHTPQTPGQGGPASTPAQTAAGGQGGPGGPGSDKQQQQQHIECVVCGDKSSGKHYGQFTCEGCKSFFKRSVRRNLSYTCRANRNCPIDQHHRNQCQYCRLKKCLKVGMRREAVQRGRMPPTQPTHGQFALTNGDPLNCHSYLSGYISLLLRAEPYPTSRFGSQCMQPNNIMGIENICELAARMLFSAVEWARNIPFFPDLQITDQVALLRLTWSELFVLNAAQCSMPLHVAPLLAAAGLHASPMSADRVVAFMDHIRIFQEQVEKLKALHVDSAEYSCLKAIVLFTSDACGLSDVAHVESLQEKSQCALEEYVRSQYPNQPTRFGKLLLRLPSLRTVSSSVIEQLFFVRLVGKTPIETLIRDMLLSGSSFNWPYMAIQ
Numbers stand for hits.

How did O=[N+]([O-])c1ccc(Sc2ccc(F)cc2)nc1 do in these assays?
Gli-Sufu block: inactive; TAG inh: inactive; Jurkat NFkB inh: inactive; Cardio protect: inactive; 697 NFkB inh: inactive; COUP-TFII inh: inactive

How did COc1cc2sc(-c3ccc(S(C)(=O)=O)cc3)c(C#CCO)c2cc1OC do in these assays?
Gli-Sufu block: inactive; TAG inh: inactive; Jurkat NFkB inh: inactive; Cardio protect: 53.3; 697 NFkB inh: inactive; COUP-TFII inh: inactive

Results for COc1ccc2[nH]c(=O)c(-c3nnn(-c4ccc(F)cc4)n3)cc2c1 ?
Gli-Sufu block: inactive; TAG inh: inactive; Jurkat NFkB inh: inactive; Cardio protect: 56; 697 NFkB inh: inactive; COUP-TFII inh: inactive

Results for CN(C)c1ccc(C(=O)Nc2nnc(-c3ccc(Cl)cc3)o2)cc1 ?
Gli-Sufu block: inactive; TAG inh: inactive; Jurkat NFkB inh: inactive; Cardio protect: 53; 697 NFkB inh: inactive; COUP-TFII inh: inactive

How did Oc1c(Br)cccc1/C=N/c1ncn[nH]1 do in these assays?
Gli-Sufu block: inactive; Jurkat NFkB inh: inactive; Cardio protect: 67.2; 697 NFkB inh: inactive; COUP-TFII inh: inactive

Results for O=C(NCC(=O)N(Cc1ccccc1)C(C(=O)NC1CCCCC1)c1ccco1)c1ccco1 (stereo not drawn) ?
Gli-Sufu block: inactive; Jurkat NFkB inh: inactive; Cardio protect: 97.4; 697 NFkB inh: inactive; COUP-TFII inh: inactive

Results for COc1cccc(N(C(=O)CCl)C(C(=O)NCCc2ccccc2)c2cccs2)c1 (stereo not drawn) ?
Gli-Sufu block: 93; Cardio protect: inactive; COUP-TFII inh: inactive

What do the screens show for `C/C=C/COC(=O)c1[nH]c2c(c1C)C(=O)CC(c1ccc(N(C)C)cc1)C2` (stereo not drawn)?
Gli-Sufu block: inactive; TAG inh: inactive; Jurkat NFkB inh: inactive; Cardio protect: inactive; 697 NFkB inh: inactive; COUP-TFII inh: inactive

How did COc1ccc([C@H]2OC(=O)C[C@H]2C(=O)N2CCCCC2)cc1OC do in these assays?
COUP-TFII inh: inactive

How did O=C(CCc1nc2ccccc2c(=O)[nH]1)NCc1ccco1 do in these assays?
Gli-Sufu block: inactive; TAG inh: inactive; Jurkat NFkB inh: inactive; Cardio protect: 76.0; 697 NFkB inh: inactive; COUP-TFII inh: inactive

How did CCOC(=O)C1=CCN(S(=O)(=O)c2ccc(Cl)cc2)C1c1cccc(F)c1 (stereo not drawn) do in these assays?
COUP-TFII inh: inactive

Results for CC1(C)CC2CC(C)(CN2C(=O)COC(=O)Cn2[nH]c(=O)c3ccccc3c2=O)C1 (stereo not drawn) ?
Gli-Sufu block: inactive; TAG inh: inactive; Jurkat NFkB inh: inactive; Cardio protect: 52; 697 NFkB inh: inactive; COUP-TFII inh: inactive

How did Cc1ccc(C(=O)NC(NCC2CCCO2)C(Cl)(Cl)Cl)cc1 (stereo not drawn) do in these assays?
Gli-Sufu block: inactive; Jurkat NFkB inh: inactive; Cardio protect: inactive; 697 NFkB inh: inactive; COUP-TFII inh: inactive

What do the screens show for `Cc1ccc(-c2cc(C(=O)N/N=C/c3c(C)nn(-c4ccccc4)c3C)n[nH]2)s1`?
Gli-Sufu block: inactive; Cardio protect: 72; COUP-TFII inh: inactive

How did CCc1ccc(Cn2c(=O)n(Cc3ccc(C(=O)NCCCOC)cc3)c(=O)c3ccccc32)cc1 do in these assays?
COUP-TFII inh: inactive

Results for Cc1cccc(OCC(C)CN2CCC(C(O)(c3ccccc3)c3ccccc3)CC2)c1 (stereo not drawn) ?
COUP-TFII inh: inactive

What do the screens show for `O=C(Cc1ccccc1)Nc1ccc(C(=O)NCC2COc3ccccc3O2)cc1` (stereo not drawn)?
Gli-Sufu block: inactive; Jurkat NFkB inh: inactive; Cardio protect: inactive; 697 NFkB inh: inactive; COUP-TFII inh: inactive

What do the screens show for `CC(=NNC(=S)N(Cc1ccccn1)Cc1ccccn1)c1cnccn1`?
Gli-Sufu block: 90; TAG inh: inactive; Cardio protect: inactive; COUP-TFII inh: inactive

Results for COc1ccc(C(=O)COC(=O)C(CCCCN2C(=O)C3C4C=CC(C4)C3C2=O)N2C(=O)C3C4C=CC(C4)C3C2=O)cc1 (stereo not drawn) ?
Gli-Sufu block: inactive; Jurkat NFkB inh: inactive; Cardio protect: 75; 697 NFkB inh: inactive; COUP-TFII inh: inactive

Results for COc1cc(C#Cc2c(-c3cncn3C)n(C)c3ccc(-c4ccc(OC)nc4)cc23)cc(OC)c1 ?
Gli-Sufu block: inactive; TAG inh: 103; Jurkat NFkB inh: inactive; Cardio protect: inactive; 697 NFkB inh: inactive; COUP-TFII inh: inactive

Results for Oc1c(Br)cc(Br)cc1C=Nc1ccc2c(c1)OCCO2 ?
Gli-Sufu block: inactive; TAG inh: inactive; Jurkat NFkB inh: inactive; Cardio protect: 84.2; 697 NFkB inh: inactive; COUP-TFII inh: inactive

Results for COc1ccc(NN=Nc2nc3c([nH]2)c(=O)n(C)c(=O)n3C)cc1 ?
Gli-Sufu block: inactive; TAG inh: inactive; Jurkat NFkB inh: inactive; Cardio protect: inactive; 697 NFkB inh: inactive; COUP-TFII inh: inactive

How did CNc1ccccc1/C(O)=C(\C#N)C(=O)NCc1cccc2ccccc12 do in these assays?
COUP-TFII inh: inactive

What do the screens show for `Cc1cc(Br)cc(C=Nc2ccc(N3CCOCC3)cc2)c1O`?
Gli-Sufu block: inactive; TAG inh: inactive; Jurkat NFkB inh: inactive; Cardio protect: 84.0; 697 NFkB inh: inactive; COUP-TFII inh: inactive

How did O=C(CSC1=NNC(c2ccccn2)S1)Nc1cccc(Cl)c1 (stereo not drawn) do in these assays?
Gli-Sufu block: inactive; TAG inh: inactive; Jurkat NFkB inh: inactive; Cardio protect: 61; 697 NFkB inh: inactive; COUP-TFII inh: inactive

What do the screens show for `NC(=O)c1ccsc1NC(=O)c1ccc([N+](=O)[O-])o1`?
Gli-Sufu block: inactive; TAG inh: inactive; Jurkat NFkB inh: inactive; Cardio protect: 77.9; 697 NFkB inh: inactive; COUP-TFII inh: inactive

How did CC1Cc2ccccc2N1C(=O)Cn1nc(C(=O)O)c2ccccc2c1=O (stereo not drawn) do in these assays?
Gli-Sufu block: inactive; Jurkat NFkB inh: inactive; Cardio protect: 53; 697 NFkB inh: inactive; COUP-TFII inh: inactive

What do the screens show for `CC(=O)NC1CCCCN(C)C1=O` (stereo not drawn)?
COUP-TFII inh: inactive

Results for CC1Cc2ccccc2N1C(=O)COC(=O)c1n[nH]c(=O)c2ccccc12 (stereo not drawn) ?
Gli-Sufu block: inactive; TAG inh: inactive; Jurkat NFkB inh: inactive; Cardio protect: 54; 697 NFkB inh: inactive; COUP-TFII inh: inactive

What do the screens show for `CC(C)CC(=O)NC(c1cccs1)c1ccc2cccnc2c1O` (stereo not drawn)?
Gli-Sufu block: 72; TAG inh: inactive; Jurkat NFkB inh: inactive; Cardio protect: inactive; 697 NFkB inh: inactive

Results for COc1ccc(C(C(=O)N(C)C2CCCC2)N(Cc2ccc(F)cc2)C(=O)c2csc(N3CCOCC3)n2)cc1OC (stereo not drawn) ?
COUP-TFII inh: inactive

What do the screens show for `CC1CCC2(CC1)CCN(CCCOC(=O)Nc1cccc(F)c1)C2=O` (stereo not drawn)?
COUP-TFII inh: inactive

Results for CCCCNC(=O)C[C@H]1C[C@@]2(C(=O)OC)C(=C[C@H](C(C)(C)C)O[C@@H]2C)N(CCc2ccc(OC)c(OC)c2)C1=O ?
COUP-TFII inh: inactive

Results for Cc1ccc(NC(=O)CSc2ccc(-c3ccccn3)nn2)cc1 ?
Gli-Sufu block: inactive; TAG inh: inactive; Jurkat NFkB inh: inactive; Cardio protect: 54; 697 NFkB inh: inactive; COUP-TFII inh: inactive

How did COc1cc(C=Nn2c(-c3ccc(F)cc3)n[nH]c2=S)ccc1OCc1ccccc1 do in these assays?
COUP-TFII inh: inactive
